TEAD-YAP inh: TEAD-YAP interaction inhibition | 640,000 tested, 1.4% active | inhibition, % at 9.12 µM | HEK-TIYL cells, TEAD-Gal4/YAP UAS-luciferase luminescence | AID 1259422; in the data active means inhibition above about 32%;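 further: 0% = median of test compound wells and 100% = reference inhibitor wells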
GPR151 ag: human GPR151 activation. AID 1508602. PathHunter beta-arrestin GPR151 cells, luminescence. activation, % at 11.2 µM. Q8TDV0. 650,000 tested, 1% active; in the data active means activation above about 4.9%;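 further: 0% = median of compound wells and 100% = cells with positive control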
MITF primary: blocks human microphthalmia-associated transcription factor; O75030; AlphaScreen MITF homodimerization, bead proximity signal; inhibition, % at 2.6 µM; 650,000 tested, 0.91% active; AID 1259374; in the data active means inhibition above about 50%;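 further: 0% = vehicle wells with protein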
FBW7 act: human FBW7 E3 ligase activation, primary screen; normalized activity (activation), % at 26.1 µM; AlphaScreen FBW7–phospho-cyclin E peptide binding, activator screen; Q969H0; 650,000 tested, 0.13% active; in the data active means normalized activity above about 1.9%;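 further: purified mutant Fbw7 with reduced substrate affinity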
Target sequence (Q969H0 whole entry, looked up): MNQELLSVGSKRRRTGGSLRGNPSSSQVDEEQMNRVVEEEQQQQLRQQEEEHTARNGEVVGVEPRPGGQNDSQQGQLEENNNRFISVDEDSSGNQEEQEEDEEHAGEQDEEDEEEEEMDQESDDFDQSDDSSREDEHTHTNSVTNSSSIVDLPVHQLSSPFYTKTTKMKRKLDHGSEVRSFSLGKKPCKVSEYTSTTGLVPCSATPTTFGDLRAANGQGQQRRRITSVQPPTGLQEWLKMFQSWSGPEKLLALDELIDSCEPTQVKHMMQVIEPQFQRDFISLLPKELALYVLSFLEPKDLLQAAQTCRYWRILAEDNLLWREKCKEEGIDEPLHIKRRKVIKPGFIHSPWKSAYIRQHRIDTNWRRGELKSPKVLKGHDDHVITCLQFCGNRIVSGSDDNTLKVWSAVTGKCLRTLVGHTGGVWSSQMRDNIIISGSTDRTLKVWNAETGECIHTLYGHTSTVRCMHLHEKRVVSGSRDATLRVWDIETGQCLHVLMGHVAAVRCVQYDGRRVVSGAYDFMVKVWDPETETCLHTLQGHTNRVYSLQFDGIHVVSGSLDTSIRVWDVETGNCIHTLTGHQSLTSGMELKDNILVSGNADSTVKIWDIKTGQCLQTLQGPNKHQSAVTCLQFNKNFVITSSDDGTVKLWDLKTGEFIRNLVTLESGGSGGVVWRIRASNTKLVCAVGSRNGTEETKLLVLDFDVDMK
Starred values were filed as active, the others as inactive. Only some compounds are listed: those with a hit (about 3.5% of all), similar ones and a draw of the others.

SMILES	TEAD-YAP inh	GPR151 ag	MITF primary	FBW7 act
N#C/C(=C\c1cc([N+](=O)[O-])ccc1N1CCOCC1)c1cccc(C#N)c1	1	3	2	0
COc1ccc(C(=O)N2CCN=C2SCc2ccccc2)cc1	-9	0	-1	0
Cc1ccc(C(=O)/C=C\Nc2ccccc2[N+](=O)[O-])cc1	-53	-1	7	0
O=C1NN(c2ccccc2)C(=O)/C1=C/c1ccc([N+](=O)[O-])o1	7	-1	79*	0
N#C/C(=C\c1ccc(N2CCOCC2)cc1)c1[nH]nc(N)c1C#N	39*	-2	18	0
Cc1nc2ccccn2c1-c1csc(N)n1	44*	-1	8	0
CCOc1cccc(/C=N/c2ccccn2)c1O	12	1	-364	0
COc1ccc(S(=O)(=O)N2CCN(CCCc3ccccc3)CC2)cc1	2	-1	47	0
COc1ccc(-n2ncc3c(Nc4ccc(Cl)c(Cl)c4)ncnc32)cc1	23	-1	8	0
COc1ccc(C2C(C#N)=C(N)Oc3c2c(C)nn3-c2ccccc2)cc1OC (stereo unspecified)	-2	1	1	0
COc1cccc2c1OC1(CCCCC1)N1N=C(c3ccc(C)o3)CC21 (stereo unspecified)	28	-1	-3	0
Cc1ccccc1/C=C1\SC(=Nc2ccccc2Cl)NC1=O	45*	0	-3	0
COc1ccc(NCc2ccc(O)c3ncccc23)cc1	-9	0	73*	-2
Nc1ccc2cc(S(=O)(=O)O)cc(O)c2c1	-2	-1	77*	-2
CC(C)CC(=O)C1=C(O)c2ccccc2C1=O	2	1	-5	0
CCOc1nc(NCCO)nc(NCCC2=CCCCC2)n1	-18	4	-4	0
COc1ccc(/C=C2/SC(=Nc3cccc(C)c3)NC2=O)c(OC)c1	54*	1	-2	0
CCCCN(CC)C(=O)c1c[nH]c2ccc(S(=O)(=O)N(CC)c3ccccc3)cc2c1=O	7	0	8	0
COC(=O)C1=C(C(=O)OC)SC(=C2C(=S)C(C)(C)N(C(=O)c3ccccc3)c3ccc(C)cc32)S1	-6	1	-3	0
Cc1cc(N2CCOCC2)nc(Nc2ccc(NC(=O)COc3ccccc3)cc2)n1	81*	5	-9	0
CCCOc1cccc(C(=O)Nc2cc3nn(-c4ccc(C)cc4)nc3cc2C)c1	0	-1	-11	0
Oc1c(C(c2ccccn2)N2CCN(c3ccc(F)cc3)CC2)cc(Cl)c2cccnc12 (stereo unspecified)	-2	0	26	0
COc1cc([C@@H]2c3cc4c(cc3[C@H](O)[C@H]3COC(=O)[C@H]23)OCO4)cc(OC)c1OC	43*	4	4	0
CCCC(=O)NC(c1ccccc1OC)c1ccc2cccnc2c1O (stereo unspecified)	76*	-1	34	-2
CC(C)(C)N(Cc1ccccc1)C(=O)Nc1ccc(F)cc1	4	-1	7	0
SMILES	TEAD-YAP inh	GPR151 ag	MITF primary	FBW7 act
O=C(Nc1ccc(S(=O)(=O)N2CCCCC2c2cccnc2)cc1)c1ccc(S(=O)(=O)N2CCCC2)cc1 (stereo unspecified)	26	0	18	0
Cc1ccc(/C=N/NC(=O)c2cc(-c3cccs3)[nH]n2)s1	-8	-1	-4	0
c1ccc2c(-c3csc(NCC4CCCO4)n3)c[nH]c2c1 (stereo unspecified)	-10	0	-6	0
Cc1nn(CC(=O)Nc2ccc(Oc3ccc(Cl)cc3)cc2)c(C)c1[N+](=O)[O-]	-3	-1	-13	0
Cc1ccc(Cc2cnc(NC(=O)COc3ccccc3)s2)cc1	52*	0	14	0
CC(C)NC1CCCc2c1[nH]c1ccc([N+](=O)[O-])cc21 (stereo unspecified)	49*	1	30	0
CC(C)c1ccc(-c2csc(NC(=O)c3ccnn3C)n2)cc1	57*	2	-22	0
O=C(CNS(=O)(=O)c1ccc(Cl)cc1)Nc1cccc(Cl)c1	1	-1	7	0
O=C(N1CCN(c2ccccc2)CC1)C12CC3CC(CC(O)(C3)C1)C2	-7	-2	5	0
COCCNC(=O)CN1C(=O)/C(=C\c2ccc(Cl)cc2)Sc2ccccc21	-3	-1	-14	0
Cc1nc2ncccn2c1-c1csc(Nc2cccc(Cl)c2C)n1	38*	1	3	0
O=C(NCC1CCCO1)c1cc2n(n1)C(C(F)(F)F)CC(c1ccc(Br)cc1)N2 (stereo unspecified)	-1	0	0	0
COc1cccc(/C=N/NC(=O)c2ccc(C(C)(C)C)cc2)c1O	39*	3	15	-1
CCC1(O)CC2CN(CCc3c([nH]c4ccccc34)[C@@](C(=O)OC)(c3cc4c(cc3OC)N(C)C3[C@]45CCN4CC=C[C@@](CC)([C@@H](OC(C)=O)[C@]3(O)C(=O)OC)[C@H]45)C2)C1 (stereo partly specified)	70*	-1	10	0
O=C1NC(=S)S/C1=C/c1ccc[nH]1	49*	0	13	0
Cc1cc(=O)[nH]c(N/N=C/c2cc3c4c(c2O)CCCN4CCC3)n1	86*	0	9	0
COc1ccccc1N1CCN(c2ccc(-c3ccccc3)nn2)CC1	88*	-5	3	0
N/N=C(\Cc1ccc2ccccc2n1)c1ccccc1	-53	1	8	0
COc1ccc(C(=O)NCCOc2cc(C)cc(C)c2)cc1OC	11	-1	12	0
O=C(NCCc1ccccc1)c1ccccc1Br	34*	-1	5	0
CCOc1ccc(S(=O)(=O)c2cn(CC)c3cc(OC)c(OC)cc3c2=O)cc1	-11	-1	-2	0
COc1cc2c(cc1OC)C(COc1ccc([N+](=O)[O-])cc1)N(C(=O)c1ccc3c(c1)OCO3)CC2 (stereo unspecified)	1	-1	11	2.1*
FC(F)(F)c1cccc(CNc2nc(Nc3ccccc3)nc3c2ncn3-c2ccsc2)c1	-2	3	8	0
c1cc(Nc2ccnc(Nc3ccc(N4CCOCC4)cc3)n2)c2ccncc2c1	8	-1	-12	2.6*
Cc1ccc(C(=O)Nc2ccc3oc(-c4ccc(F)cc4)nc3c2)cc1C	13	1	12	0
SMILES	TEAD-YAP inh	GPR151 ag	MITF primary	FBW7 act
CCOc1ccc2c(c1)C(C)=CC(C)(C)N2C(=O)CCl	14	-1	-5	0
O=C(c1cccc(F)c1)N1CCN(Cc2cccc(Oc3ccccc3)c2)CC1	-16	2	38	0
COc1ccc(C2=CC(=O)Nc3ccccc3S2)cc1	-46	-1	10	1
O=C(COc1ccccc1Cl)NC(c1ccccc1)c1ccccc1	0	0	-6	0
CN(C)c1ccc(C(=O)Nc2ccccc2F)cc1	74*	-9	-4	0
COc1ccccc1NC(=O)N1CCC(c2nc3ccc(Cl)cc3[nH]2)CC1	80*	0	-3	0
O=C(O)C1Nc2ccc3ccccc3c2C2C=CCC12 (stereo unspecified)	-2	0	24	0
C=CCN=C1NN=C(c2cc(C)n(CC=C)c2C)CS1	89*	-3	-2	0
Nc1nonc1N=NN(CC(=O)Nc1c(Cl)cccc1Cl)c1nonc1N	-3	-1	8	0
